Screen size: about 5,500 compounds; about 2,000 (36%) were called active. Inconclusive results (about 18%) are left out. Cut-off read from the data, not from the text of the source: active = normalized growth mostly below about 0.91 (no sharp cut-off); inconclusive = no clear call, values can overlap the other calls; inactive = mostly above about 0.92. The list shows a part of the results.
Test: chemical genetic growth profiling, strain panel (AID 1159580);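 note: tested at 20 µM; growth read once vehicle control cultures reached saturation at 30 °C; 1 = growth at the plate median or of vehicle wells; lower values mean less growth of the strain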
Conditions: S. cerevisiae deletion strains, growth OD

Measured: normalized growth

N[C@H](CCC(=O)NCS(=O)(=O)O)C(=O)O
inactive: locus YAL013W, strain DEP1, stronger effect = lower value 1.01 | locus YAL040C, strain CLN3, stronger effect = lower value 0.996 | locus YCL061C, strain MRC1 (second series), stronger effect = lower value 1.01 | locus YDR150W, strain NUM1, stronger effect = lower value 1 | locus YDR363W, strain ESC2, stronger effect = lower value 1.02 | locus YER002W, strain NOP16, stronger effect = lower value 1.02 | locus YGR078C, strain PAC10, stronger effect = lower value 0.997 | locus YGR229C, strain SMI1, stronger effect = lower value 1.03 | locus YMR263W, strain SAP30, stronger effect = lower value 1.01 | locus YMR307W, strain GAS1, stronger effect = lower value 1 | locus YNL128W, strain TEP1, stronger effect = lower value 1 | locus YNL175C, strain NOP13, stronger effect = lower value 0.998 | locus YNL197C, strain WHI3, stronger effect = lower value 0.997 | locus YNL224C, strain SQS1, stronger effect = lower value 0.986 | locus YNL322C, strain KRE1, stronger effect = lower value 1.01 | locus YOR083W, strain WHI5 (second series), stronger effect = lower value 0.981 | locus YPL055C, strain LGE1, stronger effect = lower value 1.02 | locus YPL241C, strain CIN2, stronger effect = lower value 1

Reference: PubChem BioAssay AID1159580 (chemical genetic matrix, 2015)
